The supplement of paper PMC11732987, “Enantioselective OTUD7B fragment discovery through chemoproteomics screening and high-throughput optimisation” (Communications Chemistry, 2025)

How the values were obtained:
Assay in all cases: log2 ratio of Biotin-Ahx-Ub-VS probe labelling (fragment/DMSO); higher = less target engagement (more negative = stronger competition), active = hit call of the paper (q ≤ 0.05, log2 ratio ≤ -1)
Details in all cases: compound concentration: 200 uM; treatment time: 3 h
USP34 = USP34 (UniProt Q70CQ2)
USP34, sequence (Q70CQ2 whole entry, the tested form may be a part): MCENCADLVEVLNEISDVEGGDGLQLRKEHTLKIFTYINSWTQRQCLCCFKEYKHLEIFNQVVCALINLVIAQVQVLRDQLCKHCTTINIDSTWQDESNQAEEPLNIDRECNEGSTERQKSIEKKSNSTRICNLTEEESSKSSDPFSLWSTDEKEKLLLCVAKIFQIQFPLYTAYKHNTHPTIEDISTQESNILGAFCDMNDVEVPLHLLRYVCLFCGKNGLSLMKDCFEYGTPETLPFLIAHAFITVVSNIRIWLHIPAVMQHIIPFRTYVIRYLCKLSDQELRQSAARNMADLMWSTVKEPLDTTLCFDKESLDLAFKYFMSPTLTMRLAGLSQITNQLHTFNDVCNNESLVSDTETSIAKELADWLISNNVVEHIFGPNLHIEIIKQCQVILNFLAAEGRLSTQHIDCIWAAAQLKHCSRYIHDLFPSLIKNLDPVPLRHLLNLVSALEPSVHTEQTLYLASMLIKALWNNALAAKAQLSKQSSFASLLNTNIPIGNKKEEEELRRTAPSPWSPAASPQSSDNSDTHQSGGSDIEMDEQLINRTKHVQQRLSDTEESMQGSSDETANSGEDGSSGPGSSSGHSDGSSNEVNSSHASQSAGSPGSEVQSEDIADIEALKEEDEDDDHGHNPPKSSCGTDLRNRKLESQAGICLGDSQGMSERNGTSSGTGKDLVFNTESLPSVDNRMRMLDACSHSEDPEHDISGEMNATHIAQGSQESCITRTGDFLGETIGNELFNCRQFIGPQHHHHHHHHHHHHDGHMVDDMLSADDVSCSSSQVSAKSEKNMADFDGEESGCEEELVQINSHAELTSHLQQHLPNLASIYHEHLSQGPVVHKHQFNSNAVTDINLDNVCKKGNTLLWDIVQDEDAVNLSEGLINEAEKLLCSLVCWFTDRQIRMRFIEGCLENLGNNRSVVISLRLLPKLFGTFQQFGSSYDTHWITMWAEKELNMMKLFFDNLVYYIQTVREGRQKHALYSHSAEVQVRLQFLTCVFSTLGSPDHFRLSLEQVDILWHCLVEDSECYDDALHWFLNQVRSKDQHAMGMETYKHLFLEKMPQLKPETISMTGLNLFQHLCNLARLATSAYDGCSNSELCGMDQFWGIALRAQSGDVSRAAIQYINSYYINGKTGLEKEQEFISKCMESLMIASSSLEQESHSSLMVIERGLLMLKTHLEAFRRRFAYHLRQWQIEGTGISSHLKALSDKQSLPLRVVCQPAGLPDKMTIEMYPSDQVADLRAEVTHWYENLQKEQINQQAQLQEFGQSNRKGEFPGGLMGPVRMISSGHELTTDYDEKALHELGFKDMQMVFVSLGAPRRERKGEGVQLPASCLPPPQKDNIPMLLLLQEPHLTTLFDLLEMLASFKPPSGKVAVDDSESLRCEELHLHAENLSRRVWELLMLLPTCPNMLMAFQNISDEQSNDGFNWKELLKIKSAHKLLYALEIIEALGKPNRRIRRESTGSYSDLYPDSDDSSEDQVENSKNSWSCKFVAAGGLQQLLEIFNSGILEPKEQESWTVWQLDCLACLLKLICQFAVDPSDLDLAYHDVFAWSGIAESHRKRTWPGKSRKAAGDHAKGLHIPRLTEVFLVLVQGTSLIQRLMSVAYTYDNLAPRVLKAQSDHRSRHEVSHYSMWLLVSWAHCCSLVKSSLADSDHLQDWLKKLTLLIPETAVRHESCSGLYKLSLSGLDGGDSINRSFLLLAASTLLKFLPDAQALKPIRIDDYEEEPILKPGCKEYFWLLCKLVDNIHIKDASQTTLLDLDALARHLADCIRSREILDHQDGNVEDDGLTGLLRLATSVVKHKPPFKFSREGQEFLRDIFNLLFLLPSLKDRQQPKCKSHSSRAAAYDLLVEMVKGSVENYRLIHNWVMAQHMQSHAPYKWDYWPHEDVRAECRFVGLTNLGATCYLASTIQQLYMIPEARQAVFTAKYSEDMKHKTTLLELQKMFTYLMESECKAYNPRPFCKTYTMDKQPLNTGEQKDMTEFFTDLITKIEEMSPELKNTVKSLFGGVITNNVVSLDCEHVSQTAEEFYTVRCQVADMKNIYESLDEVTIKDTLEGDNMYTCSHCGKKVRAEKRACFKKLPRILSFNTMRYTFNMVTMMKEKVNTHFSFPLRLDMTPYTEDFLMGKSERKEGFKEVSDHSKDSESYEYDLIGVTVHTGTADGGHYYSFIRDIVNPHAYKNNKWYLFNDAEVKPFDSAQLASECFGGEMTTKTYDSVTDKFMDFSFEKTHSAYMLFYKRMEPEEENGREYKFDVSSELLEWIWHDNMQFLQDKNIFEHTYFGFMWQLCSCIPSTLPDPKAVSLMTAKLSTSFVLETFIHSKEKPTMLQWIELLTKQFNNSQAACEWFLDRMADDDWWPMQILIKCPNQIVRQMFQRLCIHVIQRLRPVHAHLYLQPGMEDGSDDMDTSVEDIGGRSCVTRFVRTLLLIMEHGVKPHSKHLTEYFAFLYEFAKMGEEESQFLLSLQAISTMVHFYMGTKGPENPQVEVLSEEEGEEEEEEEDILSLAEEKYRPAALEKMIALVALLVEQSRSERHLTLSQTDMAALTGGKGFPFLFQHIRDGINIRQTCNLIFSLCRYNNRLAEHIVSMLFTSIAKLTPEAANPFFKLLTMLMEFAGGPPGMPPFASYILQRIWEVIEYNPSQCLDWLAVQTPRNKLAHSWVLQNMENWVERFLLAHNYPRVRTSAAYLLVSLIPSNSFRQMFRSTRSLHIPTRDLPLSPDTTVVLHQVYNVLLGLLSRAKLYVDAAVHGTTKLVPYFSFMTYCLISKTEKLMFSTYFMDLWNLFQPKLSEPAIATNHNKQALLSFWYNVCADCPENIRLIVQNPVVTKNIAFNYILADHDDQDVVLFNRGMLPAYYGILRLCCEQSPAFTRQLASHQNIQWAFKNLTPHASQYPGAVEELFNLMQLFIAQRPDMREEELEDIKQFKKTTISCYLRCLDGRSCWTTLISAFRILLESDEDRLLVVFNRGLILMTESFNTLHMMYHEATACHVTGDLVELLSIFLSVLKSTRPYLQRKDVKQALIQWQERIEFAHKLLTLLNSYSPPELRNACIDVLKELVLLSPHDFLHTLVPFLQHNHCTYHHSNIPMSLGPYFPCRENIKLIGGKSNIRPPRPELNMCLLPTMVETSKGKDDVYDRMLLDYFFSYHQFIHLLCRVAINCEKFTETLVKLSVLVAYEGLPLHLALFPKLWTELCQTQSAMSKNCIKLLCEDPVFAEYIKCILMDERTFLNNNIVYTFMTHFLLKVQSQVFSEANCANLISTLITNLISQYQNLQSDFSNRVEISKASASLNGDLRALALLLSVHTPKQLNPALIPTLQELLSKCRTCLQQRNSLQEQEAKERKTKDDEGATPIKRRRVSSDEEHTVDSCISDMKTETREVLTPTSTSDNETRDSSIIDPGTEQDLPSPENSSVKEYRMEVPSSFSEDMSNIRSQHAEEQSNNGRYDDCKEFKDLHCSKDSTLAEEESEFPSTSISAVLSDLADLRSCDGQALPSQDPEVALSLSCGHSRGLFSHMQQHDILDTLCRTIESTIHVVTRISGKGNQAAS
How it was run: (§1)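 Global-median-normalised Spectronaut label-free quantities were compared by unpaired t-test, and values are average log2 ratios of fragment over vehicle. Only proteins with ≥2 unique peptides were used. HEK293T lysate (495 µg per sample) was treated in triplicate with fragment at 200 µM or vehicle for 3 h and then with Biotin-Ahx-Ub-VS at 0.5 µM final for 1 h. Labelled DUBs were then NeutrAvidin-enriched, digested with LysC and trypsin, and run by diaPASEF LC-MS/MS.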

USP36 = molecular target: T1, USP36 (UniProt Q9P275)
T1 sequence (whole entry): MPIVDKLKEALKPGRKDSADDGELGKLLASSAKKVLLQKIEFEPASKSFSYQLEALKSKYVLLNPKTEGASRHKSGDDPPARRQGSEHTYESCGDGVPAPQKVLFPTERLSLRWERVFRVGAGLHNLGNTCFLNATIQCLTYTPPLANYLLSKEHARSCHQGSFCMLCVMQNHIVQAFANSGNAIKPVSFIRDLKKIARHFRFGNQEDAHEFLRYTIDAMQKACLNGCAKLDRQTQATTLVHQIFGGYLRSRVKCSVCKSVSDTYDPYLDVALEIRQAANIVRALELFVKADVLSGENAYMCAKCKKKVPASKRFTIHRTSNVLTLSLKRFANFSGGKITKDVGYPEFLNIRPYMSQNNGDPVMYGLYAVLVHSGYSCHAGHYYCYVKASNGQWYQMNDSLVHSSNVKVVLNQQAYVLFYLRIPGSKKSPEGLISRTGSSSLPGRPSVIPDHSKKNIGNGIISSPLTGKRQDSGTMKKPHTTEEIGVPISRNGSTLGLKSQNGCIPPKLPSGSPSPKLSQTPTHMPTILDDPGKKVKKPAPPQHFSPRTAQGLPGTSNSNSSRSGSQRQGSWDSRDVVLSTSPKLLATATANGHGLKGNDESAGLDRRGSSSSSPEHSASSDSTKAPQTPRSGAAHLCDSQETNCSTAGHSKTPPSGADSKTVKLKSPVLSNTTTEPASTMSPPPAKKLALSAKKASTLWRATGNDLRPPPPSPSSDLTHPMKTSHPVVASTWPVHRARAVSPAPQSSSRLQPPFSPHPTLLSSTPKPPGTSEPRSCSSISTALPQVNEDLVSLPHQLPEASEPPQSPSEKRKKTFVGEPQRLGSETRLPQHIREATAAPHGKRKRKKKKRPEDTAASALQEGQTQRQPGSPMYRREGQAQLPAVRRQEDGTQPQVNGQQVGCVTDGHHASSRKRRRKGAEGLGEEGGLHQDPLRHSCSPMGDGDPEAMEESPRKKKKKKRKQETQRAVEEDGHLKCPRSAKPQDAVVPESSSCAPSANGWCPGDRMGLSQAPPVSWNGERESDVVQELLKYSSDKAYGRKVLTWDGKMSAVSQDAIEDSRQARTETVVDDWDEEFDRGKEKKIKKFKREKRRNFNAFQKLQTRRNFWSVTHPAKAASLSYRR
How it was run: as §1

USP38 = molecular target: T2, USP38 (UniProt Q8NB14)
T2 sequence (whole entry): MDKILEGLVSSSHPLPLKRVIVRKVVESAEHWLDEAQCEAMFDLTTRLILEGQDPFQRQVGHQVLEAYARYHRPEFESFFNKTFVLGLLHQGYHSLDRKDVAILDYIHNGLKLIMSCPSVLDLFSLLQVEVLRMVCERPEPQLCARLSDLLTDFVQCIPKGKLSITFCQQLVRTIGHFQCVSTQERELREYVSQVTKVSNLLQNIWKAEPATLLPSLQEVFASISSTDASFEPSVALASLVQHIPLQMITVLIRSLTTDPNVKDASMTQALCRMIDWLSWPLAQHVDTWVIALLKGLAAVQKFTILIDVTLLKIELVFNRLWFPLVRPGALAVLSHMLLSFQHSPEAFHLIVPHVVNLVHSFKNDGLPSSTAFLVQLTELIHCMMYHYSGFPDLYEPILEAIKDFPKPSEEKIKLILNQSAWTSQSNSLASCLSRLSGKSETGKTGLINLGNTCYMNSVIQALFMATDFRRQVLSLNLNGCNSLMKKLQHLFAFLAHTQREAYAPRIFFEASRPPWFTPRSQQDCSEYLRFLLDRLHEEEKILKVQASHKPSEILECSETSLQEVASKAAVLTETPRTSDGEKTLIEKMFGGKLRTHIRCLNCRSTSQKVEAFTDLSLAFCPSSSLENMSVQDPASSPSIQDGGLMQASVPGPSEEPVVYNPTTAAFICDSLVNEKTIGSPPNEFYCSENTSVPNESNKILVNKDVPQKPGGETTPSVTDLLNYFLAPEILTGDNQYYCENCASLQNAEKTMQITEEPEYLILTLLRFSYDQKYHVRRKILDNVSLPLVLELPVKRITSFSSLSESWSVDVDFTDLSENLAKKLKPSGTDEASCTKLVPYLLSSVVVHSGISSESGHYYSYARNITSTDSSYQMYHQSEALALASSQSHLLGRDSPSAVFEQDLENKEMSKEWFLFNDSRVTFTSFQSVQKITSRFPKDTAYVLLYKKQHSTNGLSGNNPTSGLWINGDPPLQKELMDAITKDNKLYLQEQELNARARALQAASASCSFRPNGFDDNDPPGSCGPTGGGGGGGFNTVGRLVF
How it was run: as §1

USP39 = molecular target: T3, USP39 (UniProt Q53GS9)
T3 sequence (whole entry): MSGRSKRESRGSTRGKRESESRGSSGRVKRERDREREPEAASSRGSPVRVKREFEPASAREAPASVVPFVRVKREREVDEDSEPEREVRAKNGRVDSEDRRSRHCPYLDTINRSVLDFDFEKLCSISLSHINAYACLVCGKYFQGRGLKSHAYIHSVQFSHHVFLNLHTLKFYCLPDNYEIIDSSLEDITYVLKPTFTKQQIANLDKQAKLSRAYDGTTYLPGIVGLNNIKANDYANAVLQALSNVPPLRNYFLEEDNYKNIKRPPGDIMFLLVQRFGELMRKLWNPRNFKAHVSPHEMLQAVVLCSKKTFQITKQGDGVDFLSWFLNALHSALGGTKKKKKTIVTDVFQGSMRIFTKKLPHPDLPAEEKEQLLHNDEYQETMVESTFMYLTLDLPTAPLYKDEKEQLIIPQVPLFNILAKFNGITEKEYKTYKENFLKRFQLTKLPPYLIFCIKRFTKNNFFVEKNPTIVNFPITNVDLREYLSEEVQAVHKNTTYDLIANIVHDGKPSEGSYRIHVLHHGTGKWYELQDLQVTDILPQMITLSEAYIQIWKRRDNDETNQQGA
How it was run: as §1

USP4 = molecular target: T4, USP4 (UniProt Q13107)
T4 sequence (whole entry): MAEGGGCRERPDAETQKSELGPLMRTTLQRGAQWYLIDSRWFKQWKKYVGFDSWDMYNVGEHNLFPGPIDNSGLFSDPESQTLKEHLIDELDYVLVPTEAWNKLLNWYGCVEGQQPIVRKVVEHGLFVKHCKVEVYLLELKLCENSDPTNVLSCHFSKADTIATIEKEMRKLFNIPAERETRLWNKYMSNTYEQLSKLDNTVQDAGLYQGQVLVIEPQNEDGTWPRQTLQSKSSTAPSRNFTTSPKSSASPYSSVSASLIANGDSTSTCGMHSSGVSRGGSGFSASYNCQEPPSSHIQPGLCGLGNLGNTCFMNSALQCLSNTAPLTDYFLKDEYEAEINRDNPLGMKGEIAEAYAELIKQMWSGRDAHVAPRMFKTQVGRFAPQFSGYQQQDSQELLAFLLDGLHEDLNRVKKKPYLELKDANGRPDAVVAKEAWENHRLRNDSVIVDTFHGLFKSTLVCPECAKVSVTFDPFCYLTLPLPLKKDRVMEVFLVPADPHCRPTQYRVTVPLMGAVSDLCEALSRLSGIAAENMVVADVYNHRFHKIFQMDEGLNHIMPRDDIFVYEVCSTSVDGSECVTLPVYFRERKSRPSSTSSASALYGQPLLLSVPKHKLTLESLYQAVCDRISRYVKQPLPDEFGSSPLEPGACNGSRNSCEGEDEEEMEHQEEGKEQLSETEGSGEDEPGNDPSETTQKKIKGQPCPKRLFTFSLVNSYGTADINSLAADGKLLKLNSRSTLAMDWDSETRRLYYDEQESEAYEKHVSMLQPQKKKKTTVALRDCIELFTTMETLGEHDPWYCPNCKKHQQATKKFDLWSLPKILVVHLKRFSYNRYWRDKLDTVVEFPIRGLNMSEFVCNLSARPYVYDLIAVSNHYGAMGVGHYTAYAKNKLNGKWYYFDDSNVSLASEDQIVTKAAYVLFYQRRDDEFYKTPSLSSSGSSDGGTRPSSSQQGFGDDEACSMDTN
How it was run: as §1

Measured: log2 ratio of Biotin-Ahx-Ub-VS probe labelling

Cc1c(C#N)c(NC(=O)CCl)n(Cc2ccco2)c1C
inactive: USP34 -0.304 | USP36 -0.0578 | USP38 -0.297 | USP39 -0.162 | USP4 -0.372
